MEP2 TOR yeast: modulators of MEP2-GFP levels in yeast, primary screen, S. cerevisiae, multiplex flow cytometry, MLPCN library | GFP response vs DMSO, % at 10 µM | S. cerevisiae MEP2-GFP strain, 3 h; 100% = DMSO control level | hit rate 0.51% among 330,000;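 active = GFP response versus DMSO above a set limit, roughly screen mean plus 3 SD, cut at about 180% in these data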;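 also: median GFP fluorescence of the barcode-gated MEP2-GFP cells per well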
CIT2-GFP yeast: modulators of CIT2-GFP expression in yeast, primary screen, S. cerevisiae, GFP fusion, multiplex flow cytometry, MLPCN library. S. cerevisiae CIT2-GFP strain, 3 h; 100 means same as DMSO wells. GFP response vs DMSO, % at 10 µM. hit rate 0.065% among 320,000;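 active = GFP response relative to DMSO above a set limit, near the screen mean plus 3 SD, cut at about 150% in these data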;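 also: ratio of well median GFP fluorescence to mean of DMSO wells on the plate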
AGP1 TOR yeast: modulators of AGP1-GFP expression in yeast TOR pathway, primary screen, cell-based, multiplex flow cytometry, S. cerevisiae, MLPCN library | GFP response vs DMSO, % at 10 µM | hit rate 0.02% among 320,000 | 3 h; GFP as percent of DMSO wells;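 active = GFP response relative to DMSO above a set limit, near screen average plus 3 SD, cut at about 150% in these data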;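 also: median GFP channel fluorescence of the gated AGP1 strain per well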
LAP4 TOR yeast: modulators of LAP4-GFP expression in yeast, primary screen, S. cerevisiae, multiplex flow cytometry, MLPCN library; 3 h; median GFP as percent of DMSO wells; GFP response vs DMSO, % at 10 µM; hit rate 0.34% among 320,000;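 active = GFP response vs DMSO above a set limit, about the screen mean plus 3 SD, cut at about 150% in these data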
RPL19A-GFP yeast: RPL19A-GFP expression modulators in yeast, primary screen, cell-based, S. cerevisiae, multiplex flow cytometry, MLPCN | S. cerevisiae RPL19A-GFP strain, 3 h; hits give low values | percent response vs DMSO, % at 10 µM | AID 2025, 2009 | hit rate 0.3% among 330,000;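 active = percent response vs DMSO below 50%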;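 also: median channel GFP fluorescence of the barcoded RPL19A-GFP strain; ratio of sample median GFP to plate DMSO average so 100% = DMSO; lower means less RPL19A-GFP as with rapamycin TOR inhibition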
LAP4-GFP pick2: LAP4-GFP expression modulators in yeast, confirmation, cell-based, second cherry pick, flow cytometry. hit rate 20% among 590. GFP response vs DMSO, % at 10 µM. AID 2621, 2010. shares compounds with LAP4 TOR yeast. S. cerevisiae LAP4-GFP strain, 3 h;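 active = GFP signal as percent of the solvent control above about 150%, meaning raised reporter expression, limit read from the data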;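 also: ratio of well median GFP fluorescence to plate DMSO mean so 100% = DMSO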
MEP2-GFP pick2: modulators of MEP2-GFP levels in yeast, confirmation, S. cerevisiae, flow cytometry GFP, second cherry picks; S. cerevisiae MEP2-GFP strain, 3 h; AID 2622, 2010; shares compounds with LAP4 TOR yeast; hit rate 10% among 590; GFP response vs DMSO, % at 10 µM;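 active = GFP signal above 150% of the solvent control wells, that is a rise of more than half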;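 also: median channel GFP fluorescence of all gated yeast cells per well; ratio of median GFP to plate DMSO average so 100% = DMSO level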
RPL19A-GFP pick2: RPL19A-GFP modulators in TOR pathway yeast, confirmation, cell-based, S. cerevisiae, flow cytometry, second cherry pick; S. cerevisiae RPL19A-GFP strain, 3 h; hits give low values; 100% means same as DMSO wells; AID 2623, 2010; GFP response vs DMSO, % at 10 µM; hit rate 3% among 590; shares compounds with LAP4 TOR yeast;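 active = under 65% GFP response relative to DMSO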;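 also: median GFP channel fluorescence per well over the all cells gate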
CIT2-GFP pick2: modulators of CIT2-GFP expression in yeast, confirmation, flow cytometry, second cherry pick, single plex | S. cerevisiae CIT2-GFP strain, 3 h; DMSO control wells read 100% | hit rate 8% among 590 | GFP response vs DMSO, % at 10 µM | shares compounds with LAP4 TOR yeast;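 active = GFP response vs DMSO above about 150%, limit read from the data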;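 also: median green fluorescence per well over all gated yeast cells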
AGP1 GFP CP2: AGP1-GFP expression modulators, hit retest, confirmation, cell-based, flow cytometry, S. cerevisiae, cherry pick set 2 | percent response vs DMSO, % at 10 µM | 590 tested, under 10 active | shares compounds with LAP4 TOR yeast | S. cerevisiae AGP1-GFP strain, 3 h;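 active = over 150 percent of DMSO response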;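 also: median GFP channel fluorescence over all cells without mother daughter split; sample median GFP divided by mean DMSO control so 100% equals DMSO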
Yeast autofluor: compound autofluorescence in yeast s288c, dose response, artefact control for yeast TOR pathway GFP screen, s288c strain; 610 tested, under 10 active; fluorescence change (kMESF span) at 33 µM; shares compounds with LAP4 TOR yeast; S. cerevisiae s288c, 520 nm autofluorescence, flow cytometry, 3 h; hits give high values; zero means same as solvent-only cells; AID 2757, 2010;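 active = fluorescence span over the dose series, or activity score, above about 33, limit read from the data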
TORC1 bypass: wild-type yeast growth inhibition sparing TORC1 bypass cells, mechanism study for yeast TOR pathway GFP screen, BY4741 wild type, TORC1 bypass strain. shares compounds with LAP4 TOR yeast. S. cerevisiae BY4741 spot growth rating, 48-72 h; hits give low values. growth rating (0-3) at 30 µM. 120 tested, under 10 active. AID 504456, 2011;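 active = growth rating at most 1 for wild type yeast while the TORC1 bypass strain still grows fully, rated 3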
The depositor's hits bear a star; u = inconclusive; x = no result shown; [ ] = dose if it differs, or a comment. Shown are actives, neighbours in structure and some others; about 0.93% of the full set was active somewhere.

SMILES	MEP2 TOR yeast	CIT2-GFP yeast	AGP1 TOR yeast	LAP4 TOR yeast	RPL19A-GFP yeast	LAP4-GFP pick2	MEP2-GFP pick2	RPL19A-GFP pick2	CIT2-GFP pick2	AGP1 GFP CP2	others
Cc1ccc(C(CC(=O)O)NC(=O)c2ccc(S(=O)(=O)N3CC(C)OC(C)C3)cc2)cc1 (stereo not given)	196*	110	97	114	100	98	100	99	96	99	Yeast autofluor=0
O=C1Nc2ccccc2/C1=C/C(=O)c1cccs1	162	u	u	129	54	x	x	x	x	x
Cc1ccc(-c2nc(C)sc2CC(=O)Nc2nnc(C)s2)cc1	155	94	41	97	53	113	122	100	118	104	Yeast autofluor=0
O=C(/C=C/c1cccc([N+](=O)[O-])c1)c1ccco1	91	84	85	147	88	x	x	x	x	x
COCCCNC(=O)c1cc2c(-c3ccc(Cl)cc3)nn(C)c2s1	102	97	100	101	100	x	x	x	x	x
COc1ccc(OC)c(S(=O)(=O)NC2CC(=O)N(c3cccc(F)c3)C2)c1 (stereo not given)	94	86	106	103	94	x	x	x	x	x
CCCCCn1c(=N)c(S(=O)(=O)c2ccc(Cl)cc2)cc2c(=O)n3cccc(C)c3nc21	297*[may fluoresce violet]	u	u	87	53	x	x	x	x	x
COc1ccc(/C=C/C(=O)c2c(O)cc(C)oc2=O)c(OC)c1	105	109	103	104	98	x	x	x	x	x
Cc1cccc(N2C(=O)C(Cl)=C(Nc3c(C)n(C)n(-c4ccccc4)c3=O)C2=O)c1C	109	99	101	109	103	x	x	x	x	x	Yeast autofluor=0.2
O=c1oc2cc(Oc3ccc(C(F)(F)F)cc3[N+](=O)[O-])ccc2c2c1CCC2	96	104	100	91	103	x	x	x	x	x
COc1ccccc1-c1nnc(SCCN2CCOCC2)n1-c1ccc(C)cc1	196*	124	30	100	71	102	100	101	114	97
O=c1oc(-c2ccco2)nc2c1cnn2-c1ccccc1	82	u	61	86	85	x	x	x	x	x
O=C(Nc1ccc(S(=O)(=O)N2CCCCC2)cc1)c1ccc(CN2CCOCC2)cc1	104	91	96	78	116	x	x	x	x	x
Cc1ccc2c(nc3s/c(=C\c4ccc(-c5ccccc5C(=O)O)o4)c(=O)n32)c1C	184*	144	99	126	114	x	x	x	x	x	Yeast autofluor=9.1
COc1ccccc1C(=O)NNC(=S)NC(=O)c1cccs1	108	122	126	186*	125	x	x	x	x	x	Yeast autofluor=0.2
O=C(CCS(=O)(=O)c1ccccc1)Nc1nc(-c2ccccn2)cs1	97	93	96	97	97	104	101	99	100	100	Yeast autofluor=-0.1
O=C(CCS(=O)(=O)c1ccccc1)NNC(=O)CSc1ccccc1F	104	111	104	97	102	x	x	x	x	x
C=CCN1C(=O)/C(=C/c2ccc(-c3ccc(F)cc3)o2)SC1=S	99	96	83	163*	102	169*	131	99	111	102	Yeast autofluor=1.2
CN1C(=O)/C(=C/c2ccc(C(=O)Nc3ccc(O)cc3C(=O)O)cc2)SC1=S	94	87	94	96	94	x	x	x	x	x
COCCN1CC(C(=O)N2CCC(Oc3ccccc3OC)CC2)CCC1=O (stereo not given)	101	112	102	98	100	x	x	x	x	x
CC1=C(C)/C(=N\OS(=O)(=O)c2ccc(C)cc2)C=CC1=O	86	86	80	244*	79	160*	145	106	153*	87	Yeast autofluor=0
O=C(O)C1Sc2[nH]c(=O)sc2C2c3cc(Br)ccc3OC(=O)C12 (stereo not given)	112	101	90	151*	99	x	x	x	x	x	Yeast autofluor=3.3
COc1cc(NC(=O)c2ccc(C)cc2)ccc1NC(=O)c1cc2ccccc2o1	168	76	34	84	92	x	x	x	x	x	Yeast autofluor=0.1
CCCCc1ccc(/C=C2/C(=O)ON=C2c2ccccc2)s1	108	97	99	104	100	104	108	98	102	104	Yeast autofluor=0
COc1c(OC(C)=O)c(=O)n2c3ccccc3c3ccnc1c32	245*	93	24	95	48*	91	92	105	109	87
SMILES	MEP2 TOR yeast	CIT2-GFP yeast	AGP1 TOR yeast	LAP4 TOR yeast	RPL19A-GFP yeast	LAP4-GFP pick2	MEP2-GFP pick2	RPL19A-GFP pick2	CIT2-GFP pick2	AGP1 GFP CP2	others
Cc1cc(Oc2ccccc2)nc(NCc2ccccc2)n1	104	91	99	99	95	x	x	x	x	x
Cc1ccc(NC(=O)CC(C)c2ccccc2)cc1S(=O)(=O)N1CCOCC1 (stereo not given)	103	110	95	94	102	x	x	x	x	x
Cc1cc(C)c(OCC(=O)Nc2nc(-c3ccccn3)cs2)c(C)c1	83	78	75	153*	88	x	x	x	x	x	Yeast autofluor=0.3
Cc1ccc(C)c(N2C(=N)S/C(=C\c3ccc(-c4ccccc4C(=O)O)o3)C2=O)c1	108	103	102	110	99	x	x	x	x	x
Cc1cc(NC(=O)CSc2nnc(Nc3ccccc3)s2)no1	102	101	102	99	100	x	x	x	x	x
O=C(C1=NNCC1c1ccccc1)C1OC1c1ccccc1 (stereo not given)	93	92	102	127	100	x	x	x	x	x
COC(=O)[C@H](Cc1ccccc1)NC(=O)c1ccc2ccccc2n1	93	89	90	85	96	x	x	x	x	x
COC(=O)c1cccc(-c2cc(Nc3cc(C)[nH]n3)nc(NCc3ccccc3)n2)c1	x	x	x	x	x	x	x	x	x	x	TORC1 bypass=3
Cc1oc2c(c(=O)c1C)C(=O)CC(c1ccccc1)C2 (stereo not given)	93	101	103	90	96	x	x	x	x	x
